# The panel holds about 83,000 compounds, 20% with a hit somewhere; the sample as a whole holds those more often.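 Negative percent growth values reflect cell death: -40 means 40% of the cells present at the start died, and -100 means all died.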 Values without a mark were called inactive. Active and inactive are the calls of the source. How the source made its calls: active means growth percent below 10; inactive means the rest.
# Assays:
# Experiment in all cases: NCI-60 one-dose screen, 48 h (100 = growth as untreated, 0 = no growth, -100 = all killed)
# Conditions in all cases: 10 µM unless noted
# HCT-15 colon = tested on: HCT-15 colon
# HT29 colon = tested on: HT29 colon
# SNB-75 CNS = tested on: SNB-75 CNS
# SNB-19 CNS = tested on: SNB-19 CNS
# U251 CNS = tested on: U251 CNS
# PC-3 prostate = tested on: PC-3 prostate
# SK-MEL-5 melanoma = tested on: SK-MEL-5 melanoma
# UACC-62 melanoma = tested on: UACC-62 melanoma
# LOX IMVI melanoma = tested on: LOX IMVI melanoma
# SK-MEL-28 melanoma = tested on: SK-MEL-28 melanoma
# SK-MEL-2 melanoma = tested on: SK-MEL-2 melanoma
# EKVX NSCLC = tested on: EKVX NSCLC
# SN12C renal = tested on: SN12C renal
# UO-31 renal = tested on: UO-31 renal
# TK-10 renal = tested on: TK-10 renal
# ACHN renal = tested on: ACHN renal
# CAKI-1 renal = tested on: CAKI-1 renal
# A498 renal = tested on: A498 renal
# CCRF-CEM leukemia = tested on: CCRF-CEM leukemia
# MOLT-4 leukemia = tested on: MOLT-4 leukemia
SMILES,growth (HCT-15 colon),growth (HT29 colon),growth (SNB-75 CNS),growth (SNB-19 CNS),growth (U251 CNS),growth (PC-3 prostate),growth (SK-MEL-5 melanoma),growth (UACC-62 melanoma),growth (LOX IMVI melanoma),growth (SK-MEL-28 melanoma),growth (SK-MEL-2 melanoma),growth (EKVX NSCLC),growth (SN12C renal),growth (UO-31 renal),growth (TK-10 renal),growth (ACHN renal),growth (CAKI-1 renal),growth (A498 renal),growth (CCRF-CEM leukemia),growth (MOLT-4 leukemia)
Nc1ccccc1-c1cc2c(c3c1[nH]c1ccccc13)CCCCC2,86.9%,88%,105%,104%,103%,92.1%,93.8%,95.4%,86.7%,107%,92.5%,89.9%,99.7%,96.7%,101%,107%,114%,119%,93.1%,90.8%
CCOC(=O)NCCc1ccccc1,118%,102%,78.7%,103%,108%,101%,111%,88.8%,93.9%,118%,104%,111%,99.2%,76.3%,112%,110%,86%,110%,116%,90.1%
OC(COc1ccccc1)CN1CCN(c2ccc(Cl)cc2)CC1 (stereo not given),115%,101%,95.2%,95.4%,102%,82%,96.2%,90.3%,101%,96.9%,104%,109%,97.2%,78.8%,105%,107%,94.7%,104%,-5.19% (active),93.1%
C[C@]12CC[C@@H]3c4cc(OC(F)F)c(OS(N)(=O)=O)cc4CC[C@H]3[C@@H]1CC[C@@H]2O,13.2%,13.9%,-15.7% (active),48.4%,28.2%,25.5%,6.56% (active),55.7%,28.6%,53.6%,46.3%,40.2%,32.6%,40.1%,94.2%,44.9%,41.4%,-8.42% (active),16.5%,18.7%
Cc1ccc(-c2nn(C)c(=O)c3noc(-c4ccc(C)cc4)c23)cc1,32.3%,9.47% (active),-21.4% (active),32.9%,27.4%,26.1%,21.5%,38.5%,44.3%,70.5%,9.26% (active),56.5%,44.1%,41.7%,47.4%,43.5%,37.7%,25.6%,18.9%,55.8%
CCCCn1c(=O)c(-c2cc(-c3ccc(Cl)cc3)nc(-c3ccc(Cl)cc3)c2)cc2ccc(Cl)cc21,105%,109%,86.4%,96.1%,101%,94.6%,104%,95.4%,98.1%,106%,123%,105%,98.8%,86.8%,115%,104%,91.6%,102%,100%,100%
COc1ccc(-n2c(N)c(-c3nc4ccccc4[nH]3)cc(C#N)c2=O)cc1,89.4%,90.2%,60.5%,78.9%,103%,85.4%,90.9%,102%,98.2%,100%,105%,79.1%,85%,77.8%,103%,75.9%,92.3%,64%,98.3%,99.3%
COc1cc(C(=O)/C=C/c2sc(Cl)nc2Cl)cc(OC)c1OC,-57.2% (active),25.1%,73.1%,77.6%,6.7% (active),50.8%,88.7%,85.1%,-86.5% (active),18.5%,82.7%,55.6%,7.55% (active),67.2%,94.3%,-94.7% (active),37.1%,89.9%,10.9%,23.2%
O=C(O)c1cn(C2CC2)c2cc(N3CCN(C(=O)Nc4nc(-c5ccc(Cl)cc5)cs4)CC3)c(F)cc2c1=O,7.05% (active),5.06% (active),9.36% (active),23.9%,10.8%,-2.99% (active),-60.3% (active),-4.17% (active),-66.8% (active),39.4%,-18.9% (active),19.6%,7.2% (active),2.13% (active),21.8%,6.02% (active),17.1%,-3.82% (active),13.6%,2.05% (active)
CCOC(=O)/C(C#N)=C\Nc1ccc2ncnc(Nc3ccc(Cl)cc3Cl)c2c1,92.7%,79.4%,91.3%,86.4%,81.4%,59.3%,78.3%,90%,87.4%,109%,110%,41.7%,89.5%,42%,44.2%,62.9%,39%,48.7%,70.9%,58.8%
COc1cc(C2CC(c3ccc(N(C)C)cc3)=NN2C(C)=O)cc(OC)c1OC (stereo not given),24.6%,9.83% (active),-23.6% (active),39.3%,29.3%,29.4%,9% (active),26.9%,37.6%,52.2%,37.1%,44.3%,37.7%,45.7%,63.4%,44.9%,27%,-1.88% (active),11.8%,11.6%
CCCSc1nc2ccc(C)cc2cc1/C=[N+](\[O-])c1ccccc1,11.5%,10% (active),21.4%,37.2%,12.8%,23.1%,27.6%,31.3%,19%,48.3%,68.8%,80.6%,26.1%,44.7%,89.5%,49.2%,70.5%,74.6%,11.2%,27.2%
COc1ccc(-c2cc(-c3ccc(Cl)cc3)c(C#N)c(=O)n2CCCCCC(=O)Nc2ccccc2N)cc1,23.1%,14.8%,-6.08% (active),70.7%,48.8%,39.5%,-79.7% (active),4.17% (active),-54.2% (active),60.5%,58.5%,51.5%,41.9%,43%,78.3%,34.2%,7.69% (active),39.1%,32.5%,35.2%
Cc1cccc2c(=O)c3c(sc12)c(NCc1ccccc1)nc1ccccc13,64.3%,83.4%,96.1%,107%,101%,89.1%,94.5%,74.3%,93.6%,116%,101%,89.7%,93.6%,66.5%,105%,90.9%,76.4%,72.4%,100%,92.1%
O=C1c2ccccc2NC(n2sc3ccccc3c2=O)N1c1ccccc1 (stereo not given),91.5%,90.6%,94%,101%,104%,92.9%,105%,93.3%,87.9%,116%,99.5%,85.5%,98.4%,78.4%,109%,99.6%,93.9%,89.2%,104%,99.4%

# — PubChem BioAssay (NCI)
